Source: PubChem BioAssay AID743398 (Broad Institute, 2014)
Among all 300,000 compounds or so, about 3,600 (1.2%) were called active. This excerpt belongs to a sample that is enriched for actives. Values without a mark were called inactive. Cut-off read from the data, not from the text of the source: active = activation above about 30% (passing the limit was not always enough); inconclusive = no clear call, values can overlap the other calls. Where a SMILES comes first, the peptide text is derived from it. [ ]: non-standard residue; d: D form. The star is where a group is joined. PhAc = O=C(Cc1ccccc1)*

Assay: Wnt/beta-catenin pathway activators, primary screen, cell-based, plate reader, single point (AID 743398);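 note: 0% = neutral control wells and 100% = positive control wells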
Settings: Wnt/beta-catenin reporter cell assay, activator, at 9.35 µM, stronger effect = higher value
For `Cc1cc(C)n2c(Nc3c(C)cccc3C)c(CCc3ccccc3)nc2n1`, the activation was -1.15%. Work on `COC(=O)[C@]12CCCCC=C1N(Cc1cccc3ccccc13)C(=O)[C@H](CC(=O)N1CCOCC1)C2` yielded an activation of 2.09%. For `COc1cc2ccc(C(C)=O)c(O)c2cc1OC`, the activation was 10.2%. With `Cc1cccc(CNC(=O)c2sc(=O)n(Cc3ccccc3C)c2C)c1` the activation was -2.16%. In the case of `CCOC(=O)C1=C(CC)Nc2ccccc2N=C1N`, the activation is reported as 38.3% (active). With `Cc1ccc(C(O)c2ncc(-c3ccccc3F)[nH]2)cc1F` (stereo not given) the activation was -2%. For `COc1ccc(CC(N)c2csc(NC(=O)Nc3ccc(C(C)C)cc3)n2)cc1` (stereo not given), the activation was 0.986%. `COc1ccccc1C(=O)N1O[C@]23C=C[C@]14C[C@@H](O)CC[C@]4(C)C2CC[C@]1(C)[C@@H]([C@H](C)/C=C/[C@H](C)C(C)C)CC[C@H]13` (stereo not given in full) gave an activation of -2.64%. In the case of `CCOC(=O)c1ccc(NC(=S)Nc2cc(C)cc(C)n2)cc1`, the activation is reported as -1.38%. Work on `COc1ccc(Cn2c(=O)oc3ccccc32)cc1` yielded an activation of 8.74%. Molecule `OC(c1ccc(Cl)cc1)c1ncc(-c2ccc(Cl)cc2)[nH]1` (stereo not given) has an activation of 0.492%. Molecule `COc1cccc(CNC(=O)[C@H]2CCCN2C(=O)[C@H]2CCCN2C(=O)c2cc(F)cc(F)c2)c1` has an activation of -1.85%. `COc1cccc(CNC(=O)[C@H]2CCCN2C(=O)[C@H]2CCCN2C(=O)C2CCCCC2)c1` gave an activation of 0.974%. With `Cc1ccc(-n2ncc3c(Nc4cccc(C(=O)O)c4)ncnc32)cc1` the activation was 42.2% (active). `CC(C)C[C@@H](NC(=O)[C@H]1CCCN1C(=O)Cc1ccccc1)C(N)=O` (PhAc-[dP]-[dL]-NH2) gave an activation of 0.192%. `CC1CCCC(C)N1C(=O)COC(=O)c1ccccc1C(=O)c1ccccc1` (stereo not given) showed an activation of -3.33%. `CCCCCCCCN1C(=O)[C@@H](CC(=O)NCc2ccc(C)o2)C[C@@]2(C(=O)OC)C1=C[C@H](C(C)(C)C)O[C@@H]2C` gave an activation of -3.74%. In the case of `Cc1cccc(Nc2nc(-c3ccccc3)cs2)n1`, the activation is reported as 19.7%. Molecule `O=C(CSc1ccc([N+](=O)[O-])cn1)Nc1ccc(N2CCOCC2)c(Cl)c1` has an activation of -0.66%. `Cc1ccc(S(=O)(=O)NCCC(=O)Nc2cccc(S(N)(=O)=O)c2)cc1C` showed an activation of -1.96%. `CCCCc1c(-c2ccc(Br)cc2)ncn1CCc1ccccc1OC` showed an activation of -12.1%. For `CC1CCCCC1NC(=O)Cn1c(=O)cnc2ccccc21` (stereo not given), the activation was -3.58%. `CN1C(=O)C(Br)(Br)CC1c1cccnc1` (stereo not given) showed an activation of 0.101%. In the case of `CCCOc1ccc(F)cc1-c1cc(C(=O)Nc2ccc(F)c(Cl)c2)[nH]n1`, the activation is reported as -0.991%. `CNC(=O)c1ccc(CN(C)C(=O)c2cc(C3CC3)nc3c2cnn3C(C)C)cc1` gave an activation of 7.06%. `O=C(CN1CCN(S(=O)(=O)/C=C/c2ccccc2)CC1)Nc1ccc(N2CCOCC2)cc1` showed an activation of -0.917%. `O=S(=O)(Nc1ccc2cn[nH]c2c1)c1ccccc1` showed an activation of -1.72%. Molecule `Cc1ccc(OCC(=O)Nc2nnc(-c3ccco3)s2)cc1` has an activation of -0.584%. `CC1=C(C(=O)N2CCOCC2)CC(CC(=O)NCC2CCCCC2)C(=O)N1Cc1ccc(F)cc1` (stereo not given) gave an activation of -1.2%. In the case of `O=C(NC1CCCC1)c1cc(-c2ccccc2)on1`, the activation is reported as 46.9% (active). Work on `Cc1cccc(-c2cnc(C(O)c3ccc4ccccc4c3)[nH]2)c1` (stereo not given) yielded an activation of -0.607%. In the case of `NS(=O)(=O)c1cccc(NC(=O)CN2CCCc3ccccc32)c1`, the activation is reported as -1.12%. Work on `CS(=O)(=O)/C(C#N)=C/c1cccn1S(=O)(=O)c1ccc([N+](=O)[O-])cc1` yielded an activation of -1.05%. In the case of `NC(=O)CSc1nnc(NC(=O)c2ccc3ccccc3c2)s1`, the activation is reported as 39.8% (active). With `CCCn1c(N)c(C(=O)CSc2nnc3n2CCCCC3)c(=O)[nH]c1=O` the activation was 44.1% (active). With `CCOC(=O)[C@]12CCCC=C1N(CCC1=CCCCC1)C(=O)[C@H](CC(=O)N1CCSCC1)C2` the activation was -2.19%. In the case of `Cc1ccc(C(=O)NCC(=O)O)s1`, the activation is reported as 0.419%. For `O=[N+]([O-])c1ccccc1N/N=C1\CCc2ccccc21`, the activation was 47.7% (active). For `COc1ccc(CN2C(=O)C(C)S/C2=N/N=C/c2ccco2)cc1` (stereo not given), the activation was 39.6% (active). In the case of `Cc1ccc(C(=O)NNc2ncnc3ccccc23)cc1`, the activation is reported as 42.9% (active). Molecule `Cc1cccc(OCC(=O)Nc2ccccc2F)c1` has an activation of 22.2%. Molecule `CCN(C(=O)CSc1ncnc2c1cnn2-c1ccccc1)C1CCS(=O)(=O)C1` (stereo not given) has an activation of 0.526%. Molecule `C[C@H]1[C@H](c2ccccc2)Oc2cc(Br)ccc2S(=O)(=O)N1Cc1cccc(F)c1` has an activation of -3.84%. `CC(NC(=O)CSc1nc2c(cc1C#N)CN(C)CC2)c1ccccc1` (stereo not given) gave an activation of -0.152%. In the case of `Cc1ccc(S(=O)(=O)N2CCN(C(=O)CSc3cc(C)ccc3C)CC2)c(C)c1`, the activation is reported as -0.764%. Molecule `Cc1ccc(S(=O)(=O)N2CC3C(=O)C[C@@H](c4ccccc4Cl)N(S(=O)(=O)c4ccc(C)cc4)C3CC2c2ccccc2)cc1` (stereo not given in full) has an activation of -1.39%. For `Cc1ccc(-n2cc3ccc([N+](=O)[O-])cc3n2)cc1`, the activation was 44.6% (active). For `CCN(CC)C(=O)CSc1ncnc2c1cnn2-c1ccccc1`, the activation was 61.3% (active). For `Cc1sc2ncnc(N3CCC(C(=O)Nc4ccc(F)cc4Cl)CC3)c2c1C`, the activation was -1.16%. Work on `Cc1c(NC(=O)Nc2ccccc2)cccc1[N+](=O)[O-]` yielded an activation of 1.75%. Work on `COc1cccc(-c2cnc3c(NC(C)=O)cc(-c4cccc(NC(C)=O)c4)cn23)c1` yielded an activation of -2.59%. `COc1ccc(NC(=O)C2Cc3c(-c4cccc(NC(C)=O)c4)ccnc3O2)cc1OC` (stereo not given) showed an activation of -0.676%. `CCOC(=O)[C@]12CCCC=C1N(Cc1ccc(Cl)cc1Cl)C(=O)[C@H](CC(=O)N1CCCCC1)C2` showed an activation of -0.046%. For `C[C@H]([C@@H](O)[C@@H](O)[C@@H](C)C(C)(C)C)[C@H]1CC[C@H]2C3CC[C@H]4C[C@H](OS(=O)(=O)O)[C@@H](OS(=O)(=O)O)C[C@]4(C)[C@H]3CC[C@]12C` (stereo not given in full), the activation was -0.623%. In the case of `COc1ccc(N2C(=O)c3ccccc3NC2c2ccc(OC)c(CN3CCOCC3)c2)cc1` (stereo not given), the activation is reported as 7.45%. For `O=C(NCC(=O)N(Cc1cccs1)C(C(=O)NC1CCCCC1)c1ccco1)c1cccs1` (stereo not given), the activation was 67.7% (active). Work on `CCOc1cccc2cc(C(=O)OCC(=O)Nc3c(C)cccc3CC)c(=O)oc12` yielded an activation of 8.56%. Work on `COC(=O)C1=C(C)N(Cc2ccccc2C(F)(F)F)C(=NCC2CC2)NC1c1cccc(Cl)c1` (stereo not given) yielded an activation of -1.87%. `CCCC(=O)N=c1sc2cccc(F)c2n1C` showed an activation of 5.33%. For `C=CCOc1cccc(C2C(C(=O)c3ccc(C)o3)=C(O)C(=O)N2CCN2CCOCC2)c1` (stereo not given), the activation was -3.18%.
